Screening data from PubChem.
This is a sample that favours compounds with a hit; in the whole collection about 1.5% have one here.
Tb PGK inh: T. brucei PGK inhibition. PGK/GAPDH coupled, Kinase-Glo luminescence, 60 min. Potency, µM (titrated, usually from 57.5 µM), inactives show at the top dose activity change, negative = inhibition, actives largely listed as inhibitors. 380,000 compounds, 0.043% hits. AID 602233; further: potency means the concentration at half of the fitted maximal effect; nearly all actives have a fitted effect of over 60% in size
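Recombinant glycosomal PGK reaction used 1,3-bisphosphoglycerate generated in-well by GAPDH (100nM final) in 100mM TEA pH 7.6, 5mM MgCl2, 0.01% Tween-20. After 60 minutes at room temperature, ATP was read by Kinase-Glo Plus luminescence end-point.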
WRN inhibitor: blocks human WRN helicase. Q14191. WRN helicase unwinding, fluorescent forked duplex, kinetic. Potency, µM (doses to about 114 µM), for inactives: top-dose activity change, negative = inhibition, actives largely listed as inhibitors. 360,000 compounds, 0.46% hits; further: potency means the concentration at half of the fitted maximal effect; nearly all actives have a fitted effect of over 55% in size
Target sequence (Q14191 whole entry, looked up): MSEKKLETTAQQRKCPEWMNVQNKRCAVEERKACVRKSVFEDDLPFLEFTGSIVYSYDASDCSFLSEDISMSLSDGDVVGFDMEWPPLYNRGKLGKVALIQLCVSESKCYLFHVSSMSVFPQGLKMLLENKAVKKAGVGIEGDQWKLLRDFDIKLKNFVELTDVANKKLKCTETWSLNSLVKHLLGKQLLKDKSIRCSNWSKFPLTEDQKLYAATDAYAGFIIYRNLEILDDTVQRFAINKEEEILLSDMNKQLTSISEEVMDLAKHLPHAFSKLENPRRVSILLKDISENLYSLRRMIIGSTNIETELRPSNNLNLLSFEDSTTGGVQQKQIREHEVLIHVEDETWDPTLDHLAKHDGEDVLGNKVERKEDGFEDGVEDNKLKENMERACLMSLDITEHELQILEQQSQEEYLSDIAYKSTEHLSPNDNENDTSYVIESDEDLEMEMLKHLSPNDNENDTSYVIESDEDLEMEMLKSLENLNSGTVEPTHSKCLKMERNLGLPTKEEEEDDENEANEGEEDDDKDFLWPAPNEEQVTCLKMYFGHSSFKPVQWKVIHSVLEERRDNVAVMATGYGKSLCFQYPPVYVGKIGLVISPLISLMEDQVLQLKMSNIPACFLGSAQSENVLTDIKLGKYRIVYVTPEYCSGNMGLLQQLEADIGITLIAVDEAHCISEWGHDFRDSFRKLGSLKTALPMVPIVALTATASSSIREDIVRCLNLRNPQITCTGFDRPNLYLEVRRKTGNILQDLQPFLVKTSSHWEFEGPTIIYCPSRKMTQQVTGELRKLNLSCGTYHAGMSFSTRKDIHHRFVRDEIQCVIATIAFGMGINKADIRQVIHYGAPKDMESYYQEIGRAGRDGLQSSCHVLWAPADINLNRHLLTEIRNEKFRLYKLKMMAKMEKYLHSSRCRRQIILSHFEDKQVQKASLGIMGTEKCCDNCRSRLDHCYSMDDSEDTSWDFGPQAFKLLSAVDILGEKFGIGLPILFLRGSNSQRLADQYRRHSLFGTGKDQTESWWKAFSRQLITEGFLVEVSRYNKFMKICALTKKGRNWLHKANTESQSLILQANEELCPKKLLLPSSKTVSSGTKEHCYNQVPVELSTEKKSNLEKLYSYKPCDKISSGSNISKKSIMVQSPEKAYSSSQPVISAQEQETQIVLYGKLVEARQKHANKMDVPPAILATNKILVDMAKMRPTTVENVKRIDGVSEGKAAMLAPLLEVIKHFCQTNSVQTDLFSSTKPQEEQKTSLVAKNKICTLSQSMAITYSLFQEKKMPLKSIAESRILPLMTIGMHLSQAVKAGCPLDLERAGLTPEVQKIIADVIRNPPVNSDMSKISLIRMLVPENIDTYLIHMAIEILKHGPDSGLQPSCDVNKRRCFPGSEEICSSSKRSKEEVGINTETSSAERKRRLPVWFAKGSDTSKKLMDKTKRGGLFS
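WRN at 20 nM final preincubated with compound 15 min at room temperature; reaction started with 100 nM fluorophore/quencher forked duplex oligonucleotide and 2 mM ATP final. Unwinding followed kinetically by red fluorescence (ex 525, em 598 nm).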
FEN1 inhibitor: human FEN1 inhibition | Potency, µM (top dose mostly 114 µM), inactives show top-dose activity change, negative = inhibition, hits mostly inhibitors | P39748 | 390,000 compounds, 0.35% hits | Recombinant FEN1 flap cleavage, fluorescence, 15 min | AID 588795; further: potency means the concentration at half of the fitted maximal effect; nearly all actives have a fitted effect of over 65% in size
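Steps: FEN1 (10 nM) dispensed; compound added by pin tool; 15 min at room temperature; substrate added to 50 nM final; reads at 0 min and 15 min; data normalized and fitted (four-parameter Hill).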
Tb PFK inh: inhibitors of T. brucei phosphofructokinase; O15648; T. brucei PFK, ADP-Glo luminescence; Potency, µM (titrated, usually from 57.5 µM), without a hit: top-dose activity, negative = inhibition, actives largely listed as inhibitors; 330,000 compounds, 0.17% hits;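 further: potency means the concentration at half of the fitted maximal effect; 0% = uninhibited 1x PFK enzyme wells and -100% = no-enzyme wells; nearly all actives have a fitted effect of over 60% in size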
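ADP-Glo luminescence quantified ADP after 45 min at room temperature, with 1.25 nM T. brucei PFK, 0.1 mM ATP and 0.5 mM fructose-6-phosphate in pH 8.0 TEA buffer. qHTS titrations up to 57 µM; curves classified by quality.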
PI5P4Ka inh: inhibitors of human PI5P4K alpha; PI5P4Kalpha enzyme, ADP-Glo luminescence, 60 min; stronger effect = lower value; max response, %; 330,000 compounds, 1.2% hits; active means max response of -50% or lower; inconclusive means between -30% and -50%; inactive means -30% or higher; further: value at the top dose of about 77 µM
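ADP-Glo luminescence end-point after a 60 min room-temperature kinase reaction. PI5P4Kalpha and substrate in HEPES pH 7.4 buffer with EGTA, 0.1% CHAPS and 5% DMSO; ATP at 5 microM final.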
TDP1 block: inhibitors of human tyrosyl-DNA phosphodiesterase TDP1; recombinant TDP1, AlphaScreen DNA substrate cleavage; Q9NUW8; Potency, µM (doses to about 130 µM), for inactives: at the top dose activity change, negative = inhibition, actives largely listed as inhibitors; 350,000 compounds, 0.28% hits; further: potency means the concentration at half of the fitted maximal effect; nearly all actives have a fitted effect of over 40% in size
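Here, a 5' biotin and 3' phosphotyrosine-FITC DNA oligonucleotide reports Tdp1 activity: intact substrate bridges AlphaScreen beads, while cleavage leaves a 3' phosphate and drops signal. All incubations at room temperature.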
An asterisk follows results filed as active; i = inactive; ? = inconclusive; . = no result shown; [ ] = dose if it differs, or a comment. Unless noted, the call rests on the fitted dose curve; in most records, active means well fitted curve in the direction sought with a large enough effect; inconclusive means small, poorly fitted or top-dose-only effect, or another doubt; inactive means no such curve, though single readings can be large; an effect the other way counts as inactive or inconclusive. Unless noted, on the % scale 0 is the no-effect control and ±100 the full control effect.

SMILES	Tb PGK inh	WRN inhibitor	FEN1 inhibitor	Tb PFK inh	PI5P4Ka inh	TDP1 block
COc1ccc2cc(C(N)=O)c(=Nc3ccc(C)cc3)oc2c1	i	1%	-1%	-2%	8	1%
C=C1C=C(C(F)F)n2ncc(C(=O)NC(C)CC)c2N1 (centres undefined)	.	.	7%	.	.	.
COC(=O)/C=C/C(=O)Nc1ccc(O)c(Cl)c1	-2%	-24%[57.1 µM]	-12%	12%	-59*	-1%
CSc1ccc(/C=C/C(=O)c2c(O)cc(C)oc2=O)cc1	-12%	-24%	-10%	0%	-54*	.
S=c1[nH]nc(-c2cc(-c3ccccc3)n[nH]2)n1/N=C/C=C/c1ccccc1	-5%	3%	0%	-20%	-25	5%
c1cc2c3c(c1)CCC[N+]3(C1CCCCC1)CCC2	.	.	-1%	.	.	.
c1ccc(-n2cnnc2SCc2cn3cccnc3n2)cc1	8%[11.5 µM]	-13%[57.1 µM]	35%	-5%	.	5%
CCOc1ccc(Nc2n[nH]c(=S)s2)cc1	-2%	-8%	-4%	0%	-76*	8%
COc1ccc(-[n+]2c(C)cc(/C=C3\Sc4ccccc4N3C)cc2C)cc1	7%	?	22µM*	-5%	-6	5%
CC(C)c1ccc(NS(=O)(=O)c2cc(Br)cc3c2N(C(=O)C2CC2)CC3)cc1	8%	.	9%	.	.	3%
CCOC(=O)CCN1C(=O)[C@H]2[C@H]3[C@H](O)[C@H](O)C/C(=N/NC(=O)OCC)[C@@H]3CC[C@@H]2C1=O	.	.	.	.	.	8%[21 µM]
NS(=O)(=O)c1ccc(CCNS(=O)(=O)c2cccc(C(=O)O)c2)cc1	i	0%	-1%	0%	5	79µM*
CC(=O)Nc1ccc(NC(=O)c2cc(-c3ccc(C)c(C)c3O)n[nH]2)cc1	-4%	-4%	-17%	1%	-11	.
COc1ccc(S(=O)(=O)N2CCC(C(=O)NCc3cccnc3)CC2)cc1C	-3%	4%	1%	-18%	-3	.
N#Cc1c(-c2cccs2)nc(SCC(=O)c2cccs2)[nH]c1=O	-7%	?	-15%	-4%	-70*	3%
Cn1c(=O)[nH]c(=O)c2c1[nH]c(=S)n2CCCc1ccccc1	-8%	9%	?	-4%	-52*	.
Cc1ccc(/C=C/C(=O)O)cc1S(=O)(=O)N1CCc2ccccc21	-2%	-5%[57.1 µM]	-16%	-6%	-76*	.
O=C(CCN1C(=O)/C(=C/c2ccc(Cl)cc2)SC1=S)Nc1cccc(C(=O)O)c1	?	56µM*	?	7%	-3	.
COc1ccc(C(=O)Nc2ccc3oc(-c4ccc(OC)cc4)nc3c2)cc1	0%	.	15%	.	.	1%
COc1ccc(C(=O)C2CCCN(Cc3ccc4nonc4c3)C2)c(OC)c1 (centres undefined)	i	-11%	2%	2%	4	5%
O=c1c2ccccc2nc2ccc(NCc3ccco3)nn12	-10%	?	-21%	-13%	-26	50µM*
CN1CCS/C1=C\C=C1/SC(=S)N(CC(=O)O)C1=O	-2%	-6%	-13%	2%	5	-2%
N#CC1=C(N)Oc2n[nH]c(-c3cccs3)c2C1C1C=CCCC1 (centres undefined)	-1%	-1%	-9%	-11%	-52*	4%
C#CCOCCOCCOCCNc1nc(N2CCN(C(=O)CCCCCCCCCCNC(=O)[C@H](CCCCN)n3cc(CCO)nn3)CC2)nc(N2CCN(C(=O)CCCCCCCCCCNC(=O)[C@@H]([C@H](C)O)n3cc(C)nn3)CC2)n1	1%	18%	?	0%	-84*	11%
CCN(C(=O)COC(=O)/C=C/c1ccco1)C1CCCCC1	?	?	1%	?	?	20µM*
O=C(c1ccc(N2C(=O)C3CCCCC3C2=O)cc1)N1CCCCC1 (centres undefined)	-2%	3%	5%	-1%	4	6%
COCc1cc(O)c(O)c(O)c1-c1c(COC)cc(O)c(O)c1O	.	.	1.6µM*	.	.	.
CC1=NN(c2ccc(N)cc2)C(=O)C1	-14%	45µM*	?	-24%	-23	5%
O=C(Nc1ccccc1)[C@@H]1CC=C[C@@H]2CCN(C3CC3)C(=O)[C@@H]21	.	.	18%	.	.	.
CC(=O)Nc1ccc(SCCN2CCN(CCc3ccccc3)CCC2=O)cc1	.	.	?	.	.	19%
